From publication PMC5836133, “The intracellular immune receptor Rx1 regulates the DNA-binding activity of a Golden2-like transcription factor”
Whole data set: some 16,000 sequences, median “e-score” near -0.044, cut for the highest 2% near 0.38. The full list was thinned out, with the highest values kept by preference.

Biological target: T1, GST-NbGlk1(82-244) (Nicotiana benthamiana)
T1 chain: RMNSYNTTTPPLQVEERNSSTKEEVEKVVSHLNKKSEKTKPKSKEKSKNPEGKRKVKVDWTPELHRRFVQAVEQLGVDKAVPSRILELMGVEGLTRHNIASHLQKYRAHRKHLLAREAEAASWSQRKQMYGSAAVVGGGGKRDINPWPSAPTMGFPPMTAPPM
Test: protein-binding microarray; NbGlk1 is a Golden2-like transcription factor of Nicotiana benthamiana; high values mean tight binding
Conditions: protein: recombinant; tags: GST (pTH6838); dsDNA, one strand shown

Sequence | binding signal [E-score]
CAGATTGC | 0.4754 ± 0.00468
ATTTCACA | 0.304 ± 0.0596
CAAATCAA | 0.228 ± 0.037
CAATCGCG | 0.2571 ± 0.00241
ATCCCAGA | 0.276 ± 0.00637
ATCATATC | 0.329 ± 0.0297
ATTCCGCG | 0.256 ± 0.00946
AAGATTCT | 0.4522 ± 0.000701
AAGATCAC | 0.225 ± 0.0928
AGATCTTA | 0.347 ± 0.0143
ATTACATA | 0.267 ± 0.0926
AAATCTAC | 0.441 ± 0.0198
AGAATCCT | 0.439 ± 0.00609
ATCTGGGG | 0.27 ± 0.147
AGGGAAAT | 0.334 ± 0.0487
CAGATTCC | 0.473 ± 0.0158
AAATCGGT | 0.325 ± 0.0221
AATATTAG | 0.209 ± 0.0412
CAGATCGC | 0.417 ± 0.00441
AATCCCCC | 0.215 ± 0.101
AATCCGCC | 0.372 ± 0.0634
ACCAAATC | 0.406 ± 0.00414
AAATCTAG | 0.452 ± 0.0158
AAGAATAT | 0.331 ± 0.00702
CAATCATA | 0.255 ± 0.00353

Sequence | binding signal [E-score]
ATTTCAGA | 0.265 ± 0.0287
AAAAATCG | 0.389 ± 0.0127
ACATAATC | 0.327 ± 0.0217
AGATCCGA | 0.307 ± 0.0187
ATATATAC | 0.227 ± 0.00145
ATTATAAG | 0.253 ± 0.0219
AAGATCAG | 0.222 ± 0.0847
ATTTCAAA | 0.231 ± 0.179
ATCCGCGG | 0.28 ± 0.0747
AAGATTAT | 0.288 ± 0.039
ATCATGAA | 0.215 ± 0.0159
AGGATCTA | 0.314 ± 0.04
AGTATCGG | 0.202 ± 0.042
ATAGTAGA | 0.201 ± 0.11
ATACGCTA | 0.239 ± 0.0564
CAAATTCG | 0.213 ± 0.1
AATCATAG | 0.246 ± 0.0935
AATCGATC | 0.26 ± 0.0524
AATTTGCG | 0.223 ± 0.0644
AAATTTTC | 0.273 ± 0.00676
ACAGTATC | 0.304 ± 0.0326
AGAAGATC | 0.383 ± 0.0277
AATTTCGG | 0.245 ± 0.0953
AAGATCCT | 0.339 ± 0.00784
ATAGATTA | 0.339 ± 0.0049

Sequence | binding signal [E-score]
ACGGATTC | 0.405 ± 0.00859
ATCTGCTA | 0.331 ± 0.0558
AATTGGAT | 0.2 ± 0.0585
CAATCAGG | 0.294 ± 0.0424
ATCCTTAC | 0.266 ± 0.0362
AATCCGAT | 0.432 ± 0.00878
ATCTATAG | 0.288 ± 0.0139
ATCTCGGA | 0.36 ± 0.00407
AGGATCCA | 0.237 ± 0.027
ACCGGATC | 0.21 ± 0.0564
AATCTTGG | 0.386 ± 0.0186
AAATCCTG | 0.4223 ± 0.00332
ATCTCCTC | 0.296 ± 0.0162
CAAAGATA | 0.225 ± 0.0785
AGGAATCC | 0.422 ± 0.0123
AATTTAGA | 0.251 ± 0.0537
ATTGCGAC | 0.346 ± 0.0296
ATAACGAT | 0.216 ± 0.0183
ATATCGCC | 0.333 ± 0.0165
AATCCCTA | 0.281 ± 0.0127
ATATTGAG | 0.214 ± 0.00643
AAATGGAT | 0.235 ± 0.0673
AGATCTAT | 0.337 ± 0.0129
ATCCTGCA | 0.261 ± 0.126
ACAAAATA | 0.293 ± 0.102

Sequence | binding signal [E-score]
ATAATATC | 0.347 ± 0.0287
AGGATCCT | 0.307 ± 0.0236
ATTCACAA | 0.218 ± 0.0225
AATCGGGT | 0.272 ± 0.0576
AGTGGATA | 0.257 ± 0.0756
ATCTGATC | 0.329 ± 0.0755
ATATCAGA | 0.343 ± 0.0575
ATGATTTC | 0.387 ± 0.0129
AGAATCTG | 0.4793 ± 0.00413
ATAGCGAT | 0.247 ± 0.0104
CAAATCCC | 0.315 ± 0.0145
ATGGTATC | 0.2 ± 0.0619
ATCTTTCA | 0.247 ± 0.0983
AGAGATTA | 0.298 ± 0.025
ATCCACAA | 0.29 ± 0.0043
AGCAAATA | 0.221 ± 0.0663
AATCGTGG | 0.286 ± 0.072
AATCTCTC | 0.368 ± 0.0262
ATTTCCCG | 0.3088 ± 0.000826
AGAAATCT | 0.465 ± 0.00635
ATCTATCA | 0.276 ± 0.0314
ATGAAAAT | 0.321 ± 0.0714
ACTAATAT | 0.2093 ± 0.00102
AAATCATG | 0.332 ± 0.0128
ATCTCTAC | 0.297 ± 0.0234

Sequence | binding signal [E-score]
ATATAAAT | 0.276 ± 0.0236
AGGAGGAT | 0.244 ± 0.0559
ATCAGTAA | 0.214 ± 0.0917
ACATGTGA | 0.201 ± 0.017
AATACGAA | 0.205 ± 0.0658
CAGATCGG | 0.215 ± 0.0844
ATATCATG | 0.373 ± 0.00698
AGATTTAA | 0.269 ± 0.0136
AGAATCTA | 0.48 ± 0.00879
ATTGCGCG | 0.378 ± 0.00773
AATCATCT | 0.205 ± 0.0194
AATATCAC | 0.34 ± 0.00742
ATCGAATA | 0.235 ± 0.0136
AAAATATC | 0.406 ± 0.00752
AATCCTTC | 0.265 ± 0.077
AGATTATC | 0.398 ± 0.0119
ATAGGATC | 0.255 ± 0.0193
ATCTTCAC | 0.352 ± 0.00871
AAAGAATC | 0.432 ± 0.00665
CACATATC | 0.207 ± 0.0307
ATGATCTC | 0.237 ± 0.0252
AATCTGGC | 0.416 ± 0.0222
ATTTCTAC | 0.285 ± 0.0555
ATCGATTA | 0.207 ± 0.0952
AAAATCAA | 0.334 ± 0.0377

Sequence | binding signal [E-score]
ATTTCACG | 0.242 ± 0.0818
CAAATATG | 0.212 ± 0.061
ATCTCAGC | 0.22 ± 0.0276
AATTTCCT | 0.255 ± 0.00447
ATTCCATA | 0.257 ± 0.00403
ATATTAGA | 0.212 ± 0.0145
ATAAAATA | 0.22 ± 0.00301
AAATCTGT | 0.446 ± 0.00579
AAAGTATC | 0.243 ± 0.0118
AATTGCGC | 0.227 ± 0.0136
AAGAGATC | 0.377 ± 0.0169
ATGTAGTA | 0.223 ± 0.0748
AAAGATTC | 0.401 ± 0.00855
AGGATTCC | 0.448 ± 0.00523
CAAGATCG | 0.284 ± 0.0247
ACGGATCT | 0.265 ± 0.053
ATCTCCCC | 0.301 ± 0.0229
AGATTATG | 0.35 ± 0.0249
AATCGCCT | 0.225 ± 0.129
ATTGCGTG | 0.388 ± 0.00526
ATATCTTG | 0.436 ± 0.0173
AGATCCAC | 0.287 ± 0.0119
ATTACTCA | 0.208 ± 0.0879
AGATCGTG | 0.339 ± 0.0193
ACAATCCG | 0.334 ± 0.019

Sequence | binding signal [E-score]
ATTTGGTG | 0.213 ± 0.0582
ATTCCCCG | 0.32 ± 0.0628
ATCCCGTA | 0.31 ± 0.0475
ACGATTCG | 0.324 ± 0.025
ATTGCGAG | 0.24 ± 0.0521
CAATTCCC | 0.217 ± 0.0511
AATCTAGG | 0.4332 ± 0.00364
AATATTGG | 0.202 ± 0.105
ATCGAGAA | 0.236 ± 0.0184
CAGATACC | 0.318 ± 0.0659
CACGAATC | 0.332 ± 0.0173
ACTAAATC | 0.213 ± 0.00269
AATAATAT | 0.259 ± 0.0722
AATCATTA | 0.201 ± 0.157
AGCAATCA | 0.321 ± 0.00992
AATCTACG | 0.38 ± 0.0162
AATCCCGA | 0.358 ± 0.0612
AGGAAATA | 0.239 ± 0.0792
AAAAAATT | 0.204 ± 0.0566
ATTCCCTC | 0.372 ± 0.0111
ATCCGGAG | 0.233 ± 0.0472
ATATCTAA | 0.417 ± 0.0517
